# Experimental data taken from publication PMC7862700, “An all-to-all approach to the identification of sequence-specific readers for epigenetic DNA modifications on cytosine”.
# How the values were obtained:
# Assay in all cases: DAPPL (digital affinity profiling via proximity ligation, sequencing); 10 mM Tris-HCl pH 7.5, 50 mM NaCl, 1 mM DTT, 4% glycerol, room temperature, 30 min; GST-TFs on glutathione beads, 16-mer random dsDNA library, 0.1% formaldehyde crosslink after washing; high values mean tight binding
# FEV = molecular target: T1, FEV (Homo sapiens, UniProt Q99581 1-238); conditions: protein: recombinant; tags: N-terminal GST; dsDNA, one strand shown
# T1 sequence: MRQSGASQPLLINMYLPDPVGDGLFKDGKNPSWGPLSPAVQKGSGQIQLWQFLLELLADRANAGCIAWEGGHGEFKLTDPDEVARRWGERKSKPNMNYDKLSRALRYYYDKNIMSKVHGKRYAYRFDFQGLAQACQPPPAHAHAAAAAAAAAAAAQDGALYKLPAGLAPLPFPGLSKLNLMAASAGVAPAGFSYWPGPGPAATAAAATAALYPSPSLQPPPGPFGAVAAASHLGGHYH
# Outline: (§1)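 GST fusions of human transcription factors were expressed in yeast and captured with glutathione beads. Once given DNA barcodes and pooled alongside a tag-only sample, they were incubated for 30 min at room temperature with 200 nmole of a random double-stranded 16-mer DNA library in Tris/NaCl/DTT/glycerol buffer, then washed, crosslinked (0.1% formaldehyde), proximity-ligated, PCR-amplified and sequenced on an Illumina NextSeq500. The binding signal of each hexamer is its read frequency for a factor divided by its frequency for the tag-only sample.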
# ETV5 = ETV5 (Homo sapiens, UniProt P41161 1-510); conditions: protein: recombinant; tags: N-terminal GST; dsDNA, one strand shown
# Outline: as §1
# HSF1 = HSF1 (Homo sapiens, UniProt Q00613 1-529); conditions: protein: recombinant; tags: N-terminal GST; chain copies: 3; dsDNA, one strand shown
# Outline: as §1
# SPIC = molecular target: T2, SPIC (Homo sapiens, UniProt Q8N5J4 1-248); conditions: protein: recombinant; tags: N-terminal GST; dsDNA, one strand shown
# T2 sequence: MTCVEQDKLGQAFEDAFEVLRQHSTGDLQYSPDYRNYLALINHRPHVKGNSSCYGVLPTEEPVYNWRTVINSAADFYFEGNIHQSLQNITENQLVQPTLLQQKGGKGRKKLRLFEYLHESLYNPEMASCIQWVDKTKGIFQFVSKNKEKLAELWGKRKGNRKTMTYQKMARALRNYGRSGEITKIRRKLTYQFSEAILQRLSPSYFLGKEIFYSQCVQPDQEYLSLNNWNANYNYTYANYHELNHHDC
# Outline: as §1
# ELF4 = ELF4 (Homo sapiens, UniProt Q99607 1-663); conditions: protein: recombinant; tags: N-terminal GST; dsDNA, one strand shown
# Outline: as §1
# ELK4 = molecular target: T3, ELK4 (Homo sapiens, UniProt P28324-2 1-405); conditions: protein: recombinant; tags: N-terminal GST; dsDNA, one strand shown
# T3 sequence: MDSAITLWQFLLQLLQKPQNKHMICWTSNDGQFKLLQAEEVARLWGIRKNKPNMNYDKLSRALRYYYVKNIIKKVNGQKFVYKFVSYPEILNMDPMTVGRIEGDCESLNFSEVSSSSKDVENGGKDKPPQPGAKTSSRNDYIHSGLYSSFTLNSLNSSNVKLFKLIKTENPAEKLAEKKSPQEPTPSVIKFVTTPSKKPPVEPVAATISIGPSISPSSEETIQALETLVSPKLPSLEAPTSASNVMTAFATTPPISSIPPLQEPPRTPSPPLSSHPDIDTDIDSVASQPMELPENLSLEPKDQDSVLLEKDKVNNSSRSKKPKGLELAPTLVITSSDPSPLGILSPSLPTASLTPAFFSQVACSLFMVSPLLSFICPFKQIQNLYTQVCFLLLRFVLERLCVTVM
# Outline: as §1
# ETV2 = molecular target: T4, ETV2 (Homo sapiens, UniProt O00321 1-342); conditions: protein: recombinant; tags: N-terminal GST; dsDNA, one strand shown
# T4 sequence: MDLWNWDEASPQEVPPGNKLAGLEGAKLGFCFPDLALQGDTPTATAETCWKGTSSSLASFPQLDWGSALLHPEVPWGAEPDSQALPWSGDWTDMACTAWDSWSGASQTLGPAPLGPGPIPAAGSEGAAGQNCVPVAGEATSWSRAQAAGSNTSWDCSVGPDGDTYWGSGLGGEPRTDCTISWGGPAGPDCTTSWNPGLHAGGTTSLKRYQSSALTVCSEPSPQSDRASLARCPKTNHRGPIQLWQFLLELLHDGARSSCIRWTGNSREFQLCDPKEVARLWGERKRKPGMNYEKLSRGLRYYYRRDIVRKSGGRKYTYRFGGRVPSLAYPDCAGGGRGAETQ
# Outline: as §1
# ELF3 = molecular target: T5, ELF3 (Homo sapiens, UniProt P78545 1-371); conditions: protein: recombinant; tags: N-terminal GST; dsDNA, one strand shown
# T5 sequence: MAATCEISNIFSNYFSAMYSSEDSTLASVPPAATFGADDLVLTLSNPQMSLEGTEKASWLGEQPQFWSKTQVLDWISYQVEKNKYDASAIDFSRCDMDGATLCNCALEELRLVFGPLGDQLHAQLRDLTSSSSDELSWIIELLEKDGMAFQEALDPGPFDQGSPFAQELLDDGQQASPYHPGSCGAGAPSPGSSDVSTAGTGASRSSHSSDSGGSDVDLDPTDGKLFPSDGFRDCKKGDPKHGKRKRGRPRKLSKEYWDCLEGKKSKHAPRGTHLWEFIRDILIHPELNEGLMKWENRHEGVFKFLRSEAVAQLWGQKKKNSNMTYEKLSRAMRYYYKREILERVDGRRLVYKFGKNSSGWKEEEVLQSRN
# Outline: as §1
# CRX = CRX (Homo sapiens, UniProt O43186 1-299); conditions: protein: recombinant; tags: N-terminal GST; dsDNA, one strand shown
# Outline: as §1
# ETV1 = ETV1 (Homo sapiens, UniProt P50549 1-477); conditions: protein: recombinant; tags: N-terminal GST; dsDNA, one strand shown
# Outline: as §1
# ERF = molecular target: T6, ERF (Homo sapiens, UniProt P50548 1-548); conditions: protein: recombinant; tags: N-terminal GST; dsDNA, one strand shown
# T6 sequence: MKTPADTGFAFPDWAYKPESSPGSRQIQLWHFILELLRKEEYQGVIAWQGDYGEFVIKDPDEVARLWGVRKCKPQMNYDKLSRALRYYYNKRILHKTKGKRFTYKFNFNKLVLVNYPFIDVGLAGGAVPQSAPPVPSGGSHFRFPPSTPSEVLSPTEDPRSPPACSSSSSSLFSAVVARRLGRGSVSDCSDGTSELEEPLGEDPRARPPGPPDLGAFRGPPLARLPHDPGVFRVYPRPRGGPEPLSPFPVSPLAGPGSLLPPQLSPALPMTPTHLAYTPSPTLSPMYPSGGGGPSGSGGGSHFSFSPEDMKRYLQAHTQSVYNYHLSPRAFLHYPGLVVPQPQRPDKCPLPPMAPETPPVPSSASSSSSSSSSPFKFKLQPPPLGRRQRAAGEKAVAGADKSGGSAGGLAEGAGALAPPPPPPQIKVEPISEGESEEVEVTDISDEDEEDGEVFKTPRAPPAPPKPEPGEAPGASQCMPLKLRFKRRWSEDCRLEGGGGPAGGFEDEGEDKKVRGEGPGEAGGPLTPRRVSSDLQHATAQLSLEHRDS
# Outline: as §1
# ETV3L = molecular target: T7, ETV3L (Homo sapiens, UniProt Q6ZN32 1-361); conditions: protein: recombinant; tags: N-terminal GST; dsDNA, one strand shown
# T7 sequence: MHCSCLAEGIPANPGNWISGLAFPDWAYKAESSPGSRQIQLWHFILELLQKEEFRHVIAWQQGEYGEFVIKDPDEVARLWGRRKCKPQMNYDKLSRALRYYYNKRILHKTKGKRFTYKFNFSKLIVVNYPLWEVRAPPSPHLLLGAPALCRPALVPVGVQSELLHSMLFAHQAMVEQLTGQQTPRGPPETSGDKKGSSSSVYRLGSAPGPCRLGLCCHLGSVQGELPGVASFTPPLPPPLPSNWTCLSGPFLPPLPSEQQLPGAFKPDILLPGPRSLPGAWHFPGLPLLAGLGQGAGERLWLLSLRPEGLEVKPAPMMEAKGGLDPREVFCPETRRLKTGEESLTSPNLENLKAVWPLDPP
# Outline: as §1
# ETS2 = molecular target: T8, ETS2 (Homo sapiens, UniProt P15036 1-469); conditions: protein: recombinant; tags: N-terminal GST; dsDNA, one strand shown
# T8 sequence: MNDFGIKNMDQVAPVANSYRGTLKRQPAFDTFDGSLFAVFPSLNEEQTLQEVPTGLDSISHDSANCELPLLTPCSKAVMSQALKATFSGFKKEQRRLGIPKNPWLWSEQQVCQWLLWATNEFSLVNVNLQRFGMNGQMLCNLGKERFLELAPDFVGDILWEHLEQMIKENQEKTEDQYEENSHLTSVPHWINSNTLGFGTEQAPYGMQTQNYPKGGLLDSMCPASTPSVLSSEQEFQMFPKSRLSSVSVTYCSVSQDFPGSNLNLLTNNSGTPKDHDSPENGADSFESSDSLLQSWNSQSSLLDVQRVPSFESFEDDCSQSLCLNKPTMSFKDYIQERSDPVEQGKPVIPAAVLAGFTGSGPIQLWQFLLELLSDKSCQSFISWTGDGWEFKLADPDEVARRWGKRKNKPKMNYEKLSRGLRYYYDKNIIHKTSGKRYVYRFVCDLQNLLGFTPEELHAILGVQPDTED
# Outline: as §1
# SPDEF = molecular target: T9, SPDEF (Homo sapiens, UniProt O95238 1-335); conditions: protein: recombinant; tags: N-terminal GST; dsDNA, one strand shown
# T9 sequence: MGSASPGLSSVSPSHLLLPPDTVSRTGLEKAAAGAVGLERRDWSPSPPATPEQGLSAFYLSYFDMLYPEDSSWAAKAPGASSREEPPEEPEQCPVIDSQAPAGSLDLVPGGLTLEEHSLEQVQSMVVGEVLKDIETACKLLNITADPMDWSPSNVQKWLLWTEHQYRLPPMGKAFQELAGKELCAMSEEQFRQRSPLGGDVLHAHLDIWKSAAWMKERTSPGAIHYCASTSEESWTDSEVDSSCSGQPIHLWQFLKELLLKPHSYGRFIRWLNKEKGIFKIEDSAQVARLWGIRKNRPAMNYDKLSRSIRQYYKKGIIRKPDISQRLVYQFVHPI
# Outline: as §1
# ETV7 = molecular target: T10, ETV7 (Homo sapiens, UniProt Q9Y603 1-341); conditions: protein: recombinant; tags: N-terminal GST; dsDNA, one strand shown
# T10 sequence: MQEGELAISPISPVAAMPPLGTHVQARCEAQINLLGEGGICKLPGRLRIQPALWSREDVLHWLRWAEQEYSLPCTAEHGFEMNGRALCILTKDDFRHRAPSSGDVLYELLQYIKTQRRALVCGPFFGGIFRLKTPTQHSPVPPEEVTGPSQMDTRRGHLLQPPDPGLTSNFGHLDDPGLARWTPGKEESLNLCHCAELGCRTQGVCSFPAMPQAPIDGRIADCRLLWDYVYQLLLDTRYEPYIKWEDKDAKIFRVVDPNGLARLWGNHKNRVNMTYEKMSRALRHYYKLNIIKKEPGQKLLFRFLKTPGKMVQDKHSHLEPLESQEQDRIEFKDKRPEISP
# Outline: as §1
# ELF5 = molecular target: T11, ELF5 (Homo sapiens, UniProt Q9UKW6-2 1-255); conditions: protein: recombinant; tags: N-terminal GST; dsDNA, one strand shown
# T11 sequence: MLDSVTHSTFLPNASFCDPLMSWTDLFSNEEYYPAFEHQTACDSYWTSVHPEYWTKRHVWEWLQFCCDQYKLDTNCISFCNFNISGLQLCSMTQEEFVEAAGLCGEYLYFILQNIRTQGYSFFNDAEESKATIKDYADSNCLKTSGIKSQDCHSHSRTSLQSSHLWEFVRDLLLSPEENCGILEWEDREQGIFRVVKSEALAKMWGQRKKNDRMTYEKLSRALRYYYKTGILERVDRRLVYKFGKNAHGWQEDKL
# Outline: as §1
# ETV3 = molecular target: T12, ETV3 (Homo sapiens, UniProt P41162-2 1-143); conditions: protein: recombinant; tags: N-terminal GST; dsDNA, one strand shown
# T12 sequence: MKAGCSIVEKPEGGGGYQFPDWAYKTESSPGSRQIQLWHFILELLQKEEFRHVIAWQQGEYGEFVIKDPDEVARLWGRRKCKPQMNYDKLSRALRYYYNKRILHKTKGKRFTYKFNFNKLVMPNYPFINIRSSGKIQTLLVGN
# Outline: as §1
# ETV6 = ETV6 (Homo sapiens, UniProt P41212 1-452); conditions: protein: recombinant; tags: N-terminal GST; dsDNA, one strand shown
# Outline: as §1
# ETV1, sequence (P50549 whole entry): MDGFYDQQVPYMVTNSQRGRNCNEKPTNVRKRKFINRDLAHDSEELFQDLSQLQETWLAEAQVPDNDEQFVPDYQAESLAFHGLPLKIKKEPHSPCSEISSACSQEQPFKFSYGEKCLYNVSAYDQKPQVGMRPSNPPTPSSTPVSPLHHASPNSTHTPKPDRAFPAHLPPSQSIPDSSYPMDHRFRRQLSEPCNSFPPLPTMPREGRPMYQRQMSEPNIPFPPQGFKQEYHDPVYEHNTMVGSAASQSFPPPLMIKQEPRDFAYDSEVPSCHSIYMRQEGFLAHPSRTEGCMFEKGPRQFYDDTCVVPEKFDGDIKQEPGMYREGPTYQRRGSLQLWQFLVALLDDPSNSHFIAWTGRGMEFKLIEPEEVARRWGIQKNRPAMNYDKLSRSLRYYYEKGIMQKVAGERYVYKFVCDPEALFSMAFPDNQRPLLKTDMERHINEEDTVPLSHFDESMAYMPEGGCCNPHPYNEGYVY
# ELF4, sequence (Q99607 whole entry): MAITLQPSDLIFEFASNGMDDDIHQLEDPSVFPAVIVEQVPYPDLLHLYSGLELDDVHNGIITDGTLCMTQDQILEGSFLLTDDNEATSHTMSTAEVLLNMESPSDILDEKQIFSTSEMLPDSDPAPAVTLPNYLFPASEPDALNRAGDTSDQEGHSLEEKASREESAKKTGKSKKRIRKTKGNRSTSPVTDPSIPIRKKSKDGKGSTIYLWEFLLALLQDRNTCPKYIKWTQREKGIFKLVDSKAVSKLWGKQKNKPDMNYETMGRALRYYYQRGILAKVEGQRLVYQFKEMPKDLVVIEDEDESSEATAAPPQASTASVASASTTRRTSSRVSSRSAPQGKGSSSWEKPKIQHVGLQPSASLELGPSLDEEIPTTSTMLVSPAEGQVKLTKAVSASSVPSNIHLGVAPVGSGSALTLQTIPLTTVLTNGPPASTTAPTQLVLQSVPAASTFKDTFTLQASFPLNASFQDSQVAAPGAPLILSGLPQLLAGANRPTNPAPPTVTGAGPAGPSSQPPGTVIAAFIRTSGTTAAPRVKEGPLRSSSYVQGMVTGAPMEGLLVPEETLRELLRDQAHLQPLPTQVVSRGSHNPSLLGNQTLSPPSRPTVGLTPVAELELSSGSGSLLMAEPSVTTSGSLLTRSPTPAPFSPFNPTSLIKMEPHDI
# CRX, sequence (O43186 whole entry): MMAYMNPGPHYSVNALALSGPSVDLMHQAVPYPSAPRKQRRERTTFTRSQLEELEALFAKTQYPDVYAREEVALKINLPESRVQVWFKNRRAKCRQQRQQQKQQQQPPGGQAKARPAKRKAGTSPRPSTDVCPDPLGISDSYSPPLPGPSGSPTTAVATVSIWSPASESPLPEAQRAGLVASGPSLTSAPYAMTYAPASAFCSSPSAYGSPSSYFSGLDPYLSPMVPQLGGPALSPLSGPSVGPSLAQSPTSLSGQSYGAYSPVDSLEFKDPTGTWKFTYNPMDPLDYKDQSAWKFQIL
# ETV5, sequence (P41161 whole entry): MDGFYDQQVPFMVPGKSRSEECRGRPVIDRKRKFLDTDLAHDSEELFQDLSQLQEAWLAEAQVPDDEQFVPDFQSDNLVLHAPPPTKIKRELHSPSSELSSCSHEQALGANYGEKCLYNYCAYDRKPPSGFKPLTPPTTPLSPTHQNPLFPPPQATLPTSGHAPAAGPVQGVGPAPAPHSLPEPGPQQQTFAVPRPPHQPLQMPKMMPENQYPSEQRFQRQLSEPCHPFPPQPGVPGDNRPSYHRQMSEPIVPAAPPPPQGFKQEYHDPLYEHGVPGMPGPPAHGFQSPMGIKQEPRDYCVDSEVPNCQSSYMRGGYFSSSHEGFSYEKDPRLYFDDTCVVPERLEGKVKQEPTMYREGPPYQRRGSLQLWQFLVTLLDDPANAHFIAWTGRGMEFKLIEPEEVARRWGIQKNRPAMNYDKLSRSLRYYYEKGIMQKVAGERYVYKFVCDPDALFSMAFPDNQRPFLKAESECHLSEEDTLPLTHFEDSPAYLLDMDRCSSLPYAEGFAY
# HSF1, sequence (Q00613 whole entry): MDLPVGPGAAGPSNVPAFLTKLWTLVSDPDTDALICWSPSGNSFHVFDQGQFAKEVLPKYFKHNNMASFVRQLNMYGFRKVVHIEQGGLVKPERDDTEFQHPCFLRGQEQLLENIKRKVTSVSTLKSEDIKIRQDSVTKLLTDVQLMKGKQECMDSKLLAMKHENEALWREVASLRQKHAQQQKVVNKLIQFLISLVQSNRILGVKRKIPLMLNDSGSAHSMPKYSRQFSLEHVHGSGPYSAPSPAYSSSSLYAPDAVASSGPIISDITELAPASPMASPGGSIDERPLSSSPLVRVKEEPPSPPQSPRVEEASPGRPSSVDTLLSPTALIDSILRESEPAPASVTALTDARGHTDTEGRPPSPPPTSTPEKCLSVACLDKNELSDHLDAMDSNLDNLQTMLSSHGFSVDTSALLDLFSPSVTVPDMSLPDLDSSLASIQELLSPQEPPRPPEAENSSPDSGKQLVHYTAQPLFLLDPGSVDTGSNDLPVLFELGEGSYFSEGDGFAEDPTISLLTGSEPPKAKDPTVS
# ETV6, sequence (P41212 whole entry): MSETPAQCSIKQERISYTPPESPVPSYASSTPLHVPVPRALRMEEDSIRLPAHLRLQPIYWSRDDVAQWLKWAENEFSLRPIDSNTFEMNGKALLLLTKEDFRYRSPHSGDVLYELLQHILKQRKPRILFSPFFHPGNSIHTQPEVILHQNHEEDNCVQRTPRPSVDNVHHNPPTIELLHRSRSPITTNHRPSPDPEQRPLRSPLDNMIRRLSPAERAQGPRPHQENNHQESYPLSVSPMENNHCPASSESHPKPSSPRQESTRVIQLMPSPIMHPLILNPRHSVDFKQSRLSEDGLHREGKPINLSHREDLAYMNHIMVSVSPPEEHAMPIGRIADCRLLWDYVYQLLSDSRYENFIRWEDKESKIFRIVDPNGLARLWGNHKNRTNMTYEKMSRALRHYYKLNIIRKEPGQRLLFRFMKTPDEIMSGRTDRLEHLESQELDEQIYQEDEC
sequence,measurement,setting,value
CGTTCG,binding signal,FEV,"1.1 fold enrichment (6-mer frequency, TF over GST control)"
same,binding signal,ETV5,"1.2 fold enrichment (6-mer frequency, TF over GST control)"
same,binding signal,HSF1,"1.43 fold enrichment (6-mer frequency, TF over GST control)"
same,binding signal,SPIC,"1.16 fold enrichment (6-mer frequency, TF over GST control)"
same,binding signal,ELF4,"1.32 fold enrichment (6-mer frequency, TF over GST control)"
same,binding signal,ELK4,"1.22 fold enrichment (6-mer frequency, TF over GST control)"
same,binding signal,ETV2,"1.44 fold enrichment (6-mer frequency, TF over GST control)"
same,binding signal,ELF3,"1.08 fold enrichment (6-mer frequency, TF over GST control)"
same,binding signal,CRX,"1.04 fold enrichment (6-mer frequency, TF over GST control)"
same,binding signal,ETV1,"1.19 fold enrichment (6-mer frequency, TF over GST control)"
same,binding signal,ERF,"1.52 fold enrichment (6-mer frequency, TF over GST control)"
same,binding signal,ETV3L,"1.16 fold enrichment (6-mer frequency, TF over GST control)"
same,binding signal,ETS2,"1.25 fold enrichment (6-mer frequency, TF over GST control)"
same,binding signal,SPDEF,"1.04 fold enrichment (6-mer frequency, TF over GST control)"
same,binding signal,ETV7,"1.24 fold enrichment (6-mer frequency, TF over GST control)"
same,binding signal,ELF5,"1.26 fold enrichment (6-mer frequency, TF over GST control)"
same,binding signal,ETV3,"1.19 fold enrichment (6-mer frequency, TF over GST control)"
same,binding signal,ETV6,"1.29 fold enrichment (6-mer frequency, TF over GST control)"
